An excerpt weighted towards active compounds, which were near 12% of everything screened.
KCC2 mod – KCC2 (human) Cl- transport modulation | Q9H2X9 | KCC2 cells, thallium flux FluoZin-2 fluorescence | B-score of Tl+ flux slope (higher = more flux/activation; lower = inhibition) at 10 µM | hit rate 2.2% among 190,000;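 active = thallium flux slope and its plate-corrected score both differing from the plate sample mean at a set confidence after two filtering rounds, in either direction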;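 note: slope of fluorescence scaled to starting intensity during 10 to 20 s after thallium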
ROMK primary – modulators of human ROMK potassium channel | B-score at 10 µM | P48048 | Tet-inducible ROMK, thallium flux fluorescence; actives lie on both sides | hit rate 2% among 130,000;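 active = signal ratio slope over the read window, or its plate-corrected B-score, at least 3 SD from the plate mean, either direction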;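 note: B-score of the F/F0 ratio slope over 7 to 12 s after thallium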
Target sequence (P48048 whole entry, looked up): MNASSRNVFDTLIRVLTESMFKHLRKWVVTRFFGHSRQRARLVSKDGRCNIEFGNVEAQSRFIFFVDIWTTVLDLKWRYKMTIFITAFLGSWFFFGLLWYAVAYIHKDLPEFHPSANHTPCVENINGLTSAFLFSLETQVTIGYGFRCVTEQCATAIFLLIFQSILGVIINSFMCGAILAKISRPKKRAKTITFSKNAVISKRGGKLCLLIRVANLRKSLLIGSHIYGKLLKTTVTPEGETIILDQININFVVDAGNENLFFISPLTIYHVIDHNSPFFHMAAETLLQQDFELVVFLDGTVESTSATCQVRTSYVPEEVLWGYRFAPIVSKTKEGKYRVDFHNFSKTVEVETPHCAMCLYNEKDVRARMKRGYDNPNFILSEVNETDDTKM
WT yeast gro inh – growth inhibition of WT yeast, mitochondrial fusion screen | mitochondrial fusion phenotypic screen, WT strain | hit rate 2.1% among 190,000 | AID 1362 | inhibition, % at 10 µM; in the data active = inhibition above about 58%; tested in S. cerevisiae
m-calpain inh – calpain II (pig) inhibition | purified calpain II, fluorogenic peptide substrate, 30 min | inhibition, % at 16 µM | hit rate 0.37% among 220,000 | AID 1236;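 active = inhibition above about 50%, limit read from the data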
Lmaj promast – Leishmania major promastigote growth inhibition | Leishmania major promastigotes, resazurin fluorescence viability | inhibition, % at 10 µM | hit rate 9% among 200,000 | AID 1063; in the data active = inhibition above about 50%;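 note: promastigotes grown with compound for 44 hours at 28 °C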
Active calls of the source: *; i = inactive; x = no result given.

SMILES | KCC2 mod | ROMK primary | WT yeast gro inh | m-calpain inh | Lmaj promast
CCn1cc(CN2CCCC(CO)(Cc3cccc(Cl)c3)C2)cn1 (stereo not given) | -0.0019 | -0.78 | -3 | -20 | 92*
CCOc1ccc(OCC)c(S(=O)(=O)n2cc(C)nc2CC)c1 | x | 0.91 | 8 | -18 | 99*
CCN1C(=O)/C(=C/c2ccc(N3CCCC3)cc2)NC1=S | 4.1 | -0.55 | 36 | 22 | 42
CNC(=S)N=Nc1c(O)[nH]c2ccc(C(C)C)cc12 | 6.6* | x | -12 | 25 | 5
COCCC1CCCCN1C(=O)c1cccc(OC2CCN(C3CCCC3)CC2)c1 (stereo not given) | x | 0.0012 | -8 | -7 | 10
C#CCOCCOCCOCCNc1nc(N2CCN(C(=O)[C@H](CCCCN)n3cc(C(N)CO)nn3)CC2)nc(N2CCN(C(=O)[C@H](CCC(=O)O)n3cc(C(N)Cc4ccc(O)cc4)nn3)CC2)n1 (stereo not given in full) | 0.99 | x | x | -9 | x
O=[N+]([O-])c1ccc(N2CCN(S(=O)(=O)c3ccccc3[N+](=O)[O-])CC2)cc1NCc1cccnc1 | -0.013 | -0.11 | -10 | -78 | 68*
COc1ccc(N2Cc3ccccc3C2=NC(=O)c2cncc(Br)c2)cc1 | 0.091 | 0.82 | 12 | -16 | 2
COc1ccccc1NC(=O)COC(=O)C1CC1 | -0.012 | 0.38 | -10 | 5 | -9
CC(C)C(NS(=O)(=O)c1cccc2nsnc12)C(=O)NCc1ccc2c(c1)OCO2 (stereo not given) | -0.017 | x | -7 | -48 | 100*
COc1cc(OC)c(OC)cc1/C=N/Nc1ncnc2c1[nH]c1ccccc12 | 0.95 | -1.1 | 3 | -204 | 61*
CC1CC(=O)NN1C(=O)c1ccccc1 (stereo not given) | -0.016 | 0.39 | x | -2 | x
C=CCOc1ccnc(-c2ccccc2)n1 | -0.13 | x | x | -9 | x
O=C(O)c1cc2ncc(-c3[nH]ncc3[N+](=O)[O-])cn2n1 | 0.62 | 0.65 | 2 | -18 | -1
CCOC(=O)c1sc(N2N=C(C)/C(=C\c3ccc(OCC(=O)OC)cc3)C2=O)nc1C | 0.75 | -0.37 | 2 | -35 | 14
COc1ccccc1NC(c1cccnc1)c1ccc2cccnc2c1O (stereo not given) | 0.52 | x | -9 | 12 | 3
CC1CCC(C(C)C)C(OCC(O)CN2CCN(Cc3ccccc3)CC2)C1 (stereo not given) | 0.4 | x | -7 | -14 | 93*
COc1cc(OC)cc(C(=O)N[C@H](C(=O)Nc2nc(-c3ccc(F)c(F)c3)cs2)C(C)C)c1 | 0.14 | -0.23 | -10 | 8 | 6
CCOc1cc2c3c(c1)C1(C(=O)N3C(C)(C)CC2C)C(C#N)=C(N)N2C(=C1C#N)Nc1ccccc12 (stereo not given) | 0.48 | -0.57 | 19 | 6 | 66*
CCOC(=O)C(NC(=O)c1cccc(Cl)c1)(Nc1nnc(C)s1)C(F)(F)F (stereo not given) | 0.0058 | 0.79 | -15 | 13 | -4
Cc1ccnc(NC(=O)c2cccc(NS(=O)(=O)c3ccccc3C)c2)c1 | -0.12 | x | 20 | -18 | 91*
CSc1c(CC(=O)Nc2ccccc2)n(Cc2ccccc2)c2ccccc12 | 0.47 | x | 5 | 12 | 4
O=C(O)C1CCCCC1C(=O)NCCc1c[nH]c2ccccc12 (stereo not given) | -0.49 | x | -10 | 1 | 6
CCN(CC)c1ccc2cc(-c3nnc(-c4ccncc4)o3)c(=O)oc2c1 | i | x | 11 | -246 | 68*
N[C@@H](CO)c1nnc([C@H](CCC(=O)O)NC(=O)C2CCNCC2)o1 | -0.26 | x | -3 | 20 | -2
SMILES | KCC2 mod | ROMK primary | WT yeast gro inh | m-calpain inh | Lmaj promast
Cc1oc2cc(O)ccc2c(=O)c1-c1ccccc1 | -0.86 | 0.011 | -5 | i | 8
O=S(=O)(CCSc1nc2ccccc2o1)c1nc2ccccc2s1 | -0.67 | x | 13 | -11 | 98*
CCc1noc(C)c1C(=O)N1CCCC(C(=O)c2cc(F)ccc2OC)C1 (stereo not given) | 0.52 | x | 0 | -23 | -3
Cc1nc(Nc2ccc3c(c2)OCCO3)c2oc3ccccc3c2n1 | -1.4 | -0.34 | 25 | -33 | 13
CCOc1ccc(C(=O)NC(=S)N(Cc2ccccc2)Cc2ccccc2)cc1 | x | x | 12 | 8 | 57*
CCc1nnc(NC(=S)Nc2ccccc2)s1 | 3.4 | x | 35 | -12 | -4
Cc1ccc(N/N=C2\CCS(=O)(=O)c3sccc32)cc1 | -0.62 | -0.19 | -3 | 54* | -11
N#Cc1ccsc1NC(=O)CN1CCCCCC1 | 1.3 | x | -4 | 0 | 59*
O=C(O)c1ccc(NC(=S)Nc2ccccc2)cc1 | -0.69 | 0.035 | 3 | 5 | 91*
CCOC(=O)C1=C(C)N(CC(C)C)C(=O)/C1=C\c1ccc(OCC(=O)Nc2ccccc2)cc1 | 0.48 | 0.51 | 0 | 12 | 81*
COc1ccc(C(=O)Nc2oc(-c3ccccc3)c(-c3ccccc3)c2C#N)cc1 | 0.13 | x | 13 | -149 | 86*
COc1cc(N)ccc1NC(=O)c1cccs1 | -0.76 | x | -5 | -30 | 73*
NC(=O)c1ccc(-n2nnnc2Oc2ccccc2C(=O)N2CCOCC2)cc1 | 0.75 | x | 6 | 51* | 6
CCOc1ccc(C2Nc3ccc4ccccc4c3-c3c2c(=O)oc2ccccc32)cc1 (stereo not given) | -0.5 | 0.65 | -13 | -116 | 56*
O=C(NCC(=O)N(c1cccnc1)C(C(=O)NC1CCCC1)c1cccs1)c1cccs1 (stereo not given) | 0.083 | 0.92 | -7 | 6 | -4
CSCCC(NC(=O)c1cccc(S(=O)(=O)N2CCOCC2)c1)C(=O)Nc1cccc(C)c1 (stereo not given) | 1.6 | 0.97 | 12 | 7 | 70*
COC(=O)CCCC(=O)N1CCCC(CCC(=O)NCc2ccc(F)c(F)c2)C1 (stereo not given) | -1.8 | x | -9 | -38 | -7
Cn1cccc1/C=C1\SC(=Nc2ccc(O)cc2)NC1=O | -1.1 | -0.55 | x | -1 | x
Cn1c(=O)cc(SCC(=O)NCc2cccnc2)c2ccccc21 | -0.035 | x | -13 | -16 | 3
O=C(CCn1c(=O)c2ccccc2n(CC(=O)NC2CCCC2)c1=O)NCc1ccco1 | -0.83 | x | -3 | -8 | 100*
COCCn1nnnc1C(c1ccc(OC)cc1OC)N1CCN(c2ccccc2F)CC1 (stereo not given) | -1.4 | -0.093 | -34 | -14 | 18
CCNC(=S)Nc1nc2c(cc1C(=O)OCC)CCCC2 | 41* | x | 3 | 24 | -1
Cc1c(O)ccc2c(CN3CCN(C/C=C/c4ccccc4)CC3)cc(=O)oc12 | -0.12 | x | x | -29 | x
Cc1ccc(NC(=S)NC(=O)c2sc3ccccc3c2Cl)c(C(=O)O)c1 | 60* | 4.5* | 35 | -38 | 0
Cc1ccc2c(CSc3nnc(C4CC4)n3N)cc(=O)oc2c1C | -3.7 | x | 96* | 3 | 0
CC1CCN(CCOc2ccccc2-c2ccccc2)CC1 | 0.44 | -0.78 | 11 | 0 | 20
CCCNC(=O)Cn1nc(C(F)(F)F)c2c1CCCC2 | -0.39 | x | -2 | 5 | -5
CN(C)S(=O)(=O)c1cccc(NC(=O)COc2nc3ccccc3nc2N2CCOCC2)c1 | 0.57 | x | -4 | 25 | 56*
